From PubChem BioAssay (NCATS)
Inconclusive results are not listed. More than one record can exist for a structure, and the calls need not agree. Active and inactive are the calls of the source. Calls follow the shape of the dose curve; as a rule, active = well fitted cell-killing curve with a large enough effect; inconclusive = small, poorly fitted or top-dose-only effect, or effect the other way; inactive = flat fitted curve, though single readings scatter.

system: C33A; assay: Primary qHTS to identify gynecologic anti-cancer compounds using libraries of approved drugs and bioactive compounds (AID 1345084); conditions: Gynecologic cancer cell panel viability, ATPlite luminescence, 48 h; series mostly up to 57.5 µM; activity change, negative = cytotoxicity: at the top concentration; also: nearly all actives have a fitted effect of over 55% in size
Method in brief: (§1)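 Cells, 1,000 per well, plated 16 h, then exposed 48 h at 37 C to compounds. Viability by ATPlite luminescence after 15 min at room temperature.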
% is scaled to controls: 0 for no effect and ±100 for the full control effect; potency is read from the fitted curve at half-maximal effect.

Row | SMILES | Potency | activity change, negative = cytotoxicity
1 | COC(=O)[C@@H]1[C@H]2C[C@H]3c4[nH]c5ccccc5c4CCN3C[C@@H]2CC[C@@H]1O | inactive | –
2 | Cn1c(N2CCCCS2(=O)=O)nc(C(=O)NCc2ccc(F)cc2)c(O)c1=O | – | -0.576% (inactive)
3 | CC1CCC(C(=O)N(c2cc(C#CC(C)(C)C)sc2C(=O)O)C2CCC(O)CC2)CC1 (configuration not stated) | – | 20.8% (inactive)
4 | CCCNC(=O)NS(=O)(=O)c1ccc(Cl)cc1 | inactive | –
5 | CCN(CC)CCNC(=O)c1ccc(N)cc1 | inactive | –
6 | Cc1ccc(Nc2cc(-c3cccc(N4C(=O)c5ccccc5C4=O)c3)ncn2)cc1NS(C)(=O)=O | – | -10.6% (inactive)
7 | Cc1cccc(C)c1OCC(C)N (configuration not stated) | – | 17.3% (inactive)
8 | CCOC(=O)C1=C(N)Oc2ccc(Br)cc2C1C(C#N)C(=O)OCC (configuration not stated) | inactive | –
9 | O=C(O)c1cc(-c2ccccc2)nc2ccccc12 | inactive | –
10 | NC(N)=Nc1nc(CSCC/C(N)=N/S(N)(=O)=O)cs1 | – | 9.34% (inactive)
11 | COc1ccccc1N1CCN(CCCNc2cc(=O)n(C)c(=O)n2C)CC1 | inactive | –

system: CAOV3; assay: as above; conditions: Gynecologic cancer cell panel viability, ATPlite luminescence, 48 h; series mostly up to 57.5 µM; activity change, negative = cytotoxicity: at the top concentration
Method in brief: as §1

Row | SMILES | Potency | activity change, negative = cytotoxicity
12 | COC(=O)[C@@H]1[C@H]2C[C@H]3c4[nH]c5ccccc5c4CCN3C[C@@H]2CC[C@@H]1O | inactive | –
13 | Cn1c(N2CCCCS2(=O)=O)nc(C(=O)NCc2ccc(F)cc2)c(O)c1=O | – | 4.38% (inactive)
14 | CC1CCC(C(=O)N(c2cc(C#CC(C)(C)C)sc2C(=O)O)C2CCC(O)CC2)CC1 (configuration not stated) | – | 1.18% (inactive)
15 | CCCNC(=O)NS(=O)(=O)c1ccc(Cl)cc1 | – | -0.757% (inactive)
16 | CCN(CC)CCNC(=O)c1ccc(N)cc1 | inactive | –
17 | Cc1ccc(Nc2cc(-c3cccc(N4C(=O)c5ccccc5C4=O)c3)ncn2)cc1NS(C)(=O)=O | – | -10.5% (inactive)
18 | Cc1cccc(C)c1OCC(C)N (configuration not stated) | – | -14.2% (inactive)
19 | NC(N)=Nc1nc(CSCC/C(N)=N/S(N)(=O)=O)cs1 | – | 3.17% (inactive)
20 | COc1ccccc1N1CCN(CCCNc2cc(=O)n(C)c(=O)n2C)CC1 | inactive | –

system: CASKI; assay: as above; conditions: Gynecologic cancer cell panel viability, ATPlite luminescence, 48 h; series mostly up to 57.5 µM; activity change, negative = cytotoxicity: at the top concentration
Method in brief: as §1

Row | SMILES | Potency | activity change, negative = cytotoxicity
21 | COC(=O)[C@@H]1[C@H]2C[C@H]3c4[nH]c5ccccc5c4CCN3C[C@@H]2CC[C@@H]1O | inactive | –
22 | Cn1c(N2CCCCS2(=O)=O)nc(C(=O)NCc2ccc(F)cc2)c(O)c1=O | – | 8.08% (inactive)
23 | CCCNC(=O)NS(=O)(=O)c1ccc(Cl)cc1 | inactive | –
24 | CCN(CC)CCNC(=O)c1ccc(N)cc1 | – | 12.6% (inactive)
25 | Cc1ccc(Nc2cc(-c3cccc(N4C(=O)c5ccccc5C4=O)c3)ncn2)cc1NS(C)(=O)=O | – | -17.6% (inactive)
26 | Cc1cccc(C)c1OCC(C)N (configuration not stated) | – | -1.69% (inactive)
27 | CCOC(=O)C1=C(N)Oc2ccc(Br)cc2C1C(C#N)C(=O)OCC (configuration not stated) | inactive | –
28 | O=C(O)c1cc(-c2ccccc2)nc2ccccc12 | – | 2.12% (inactive)
29 | NC(N)=Nc1nc(CSCC/C(N)=N/S(N)(=O)=O)cs1 | – | 16.4% (inactive)
30 | COc1ccccc1N1CCN(CCCNc2cc(=O)n(C)c(=O)n2C)CC1 | inactive | –

system: Es-2; assay: as above; conditions: Gynecologic cancer cell panel viability, ATPlite luminescence, 48 h; series mostly up to 57.5 µM; activity change, negative = cytotoxicity: at the top concentration
Method in brief: as §1

Row | SMILES | Potency | activity change, negative = cytotoxicity
31 | COC(=O)[C@@H]1[C@H]2C[C@H]3c4[nH]c5ccccc5c4CCN3C[C@@H]2CC[C@@H]1O | inactive | –
32 | Cn1c(N2CCCCS2(=O)=O)nc(C(=O)NCc2ccc(F)cc2)c(O)c1=O | – | 9.29% (inactive)
33 | CC1CCC(C(=O)N(c2cc(C#CC(C)(C)C)sc2C(=O)O)C2CCC(O)CC2)CC1 (configuration not stated) | – | -0.586% (inactive)
34 | CCCNC(=O)NS(=O)(=O)c1ccc(Cl)cc1 | inactive | –
35 | CCN(CC)CCNC(=O)c1ccc(N)cc1 | inactive | –
36 | Cc1ccc(Nc2cc(-c3cccc(N4C(=O)c5ccccc5C4=O)c3)ncn2)cc1NS(C)(=O)=O | – | -11.4% (inactive)
37 | Cc1cccc(C)c1OCC(C)N (configuration not stated) | – | -0.344% (inactive)
38 | CCOC(=O)C1=C(N)Oc2ccc(Br)cc2C1C(C#N)C(=O)OCC (configuration not stated) | inactive | –
39 | O=C(O)c1cc(-c2ccccc2)nc2ccccc12 | inactive | –
40 | NC(N)=Nc1nc(CSCC/C(N)=N/S(N)(=O)=O)cs1 | – | -0.255% (inactive)
41 | COc1ccccc1N1CCN(CCCNc2cc(=O)n(C)c(=O)n2C)CC1 | inactive | –

system: HeLa; assay: as above; conditions: Gynecologic cancer cell panel viability, ATPlite luminescence, 48 h; series mostly up to 57.5 µM; activity change, negative = cytotoxicity: at the top concentration
Method in brief: as §1

Row | SMILES | Potency | activity change, negative = cytotoxicity
42 | COC(=O)[C@@H]1[C@H]2C[C@H]3c4[nH]c5ccccc5c4CCN3C[C@@H]2CC[C@@H]1O | inactive | –
43 | Cn1c(N2CCCCS2(=O)=O)nc(C(=O)NCc2ccc(F)cc2)c(O)c1=O | – | 1.18% (inactive)
44 | CC1CCC(C(=O)N(c2cc(C#CC(C)(C)C)sc2C(=O)O)C2CCC(O)CC2)CC1 (configuration not stated) | – | 7.11% (inactive)
45 | CCCNC(=O)NS(=O)(=O)c1ccc(Cl)cc1 | inactive | –
46 | CCN(CC)CCNC(=O)c1ccc(N)cc1 | inactive | –
47 | Cc1ccc(Nc2cc(-c3cccc(N4C(=O)c5ccccc5C4=O)c3)ncn2)cc1NS(C)(=O)=O | – | -11.6% (inactive)
48 | Cc1cccc(C)c1OCC(C)N (configuration not stated) | – | 7.11% (inactive)
49 | CCOC(=O)C1=C(N)Oc2ccc(Br)cc2C1C(C#N)C(=O)OCC (configuration not stated) | inactive | –
50 | O=C(O)c1cc(-c2ccccc2)nc2ccccc12 | 50.1 µM (active) and inactive | –
51 | NC(N)=Nc1nc(CSCC/C(N)=N/S(N)(=O)=O)cs1 | – | 4.19% (inactive)
52 | COc1ccccc1N1CCN(CCCNc2cc(=O)n(C)c(=O)n2C)CC1 | inactive | –

system: Hek293T; assay: as above; conditions: Gynecologic cancer cell panel viability, ATPlite luminescence, 48 h, control line for the selectivity index; series mostly up to 57.5 µM; activity change, negative = cytotoxicity: at the top concentration
Method in brief: as §1

Row | SMILES | Potency | activity change, negative = cytotoxicity
53 | COC(=O)[C@@H]1[C@H]2C[C@H]3c4[nH]c5ccccc5c4CCN3C[C@@H]2CC[C@@H]1O | inactive | –
54 | Cn1c(N2CCCCS2(=O)=O)nc(C(=O)NCc2ccc(F)cc2)c(O)c1=O | – | 11.9% (inactive)
55 | CC1CCC(C(=O)N(c2cc(C#CC(C)(C)C)sc2C(=O)O)C2CCC(O)CC2)CC1 (configuration not stated) | – | 0.844% (inactive)
56 | CCCNC(=O)NS(=O)(=O)c1ccc(Cl)cc1 | inactive | –
57 | CCN(CC)CCNC(=O)c1ccc(N)cc1 | inactive | –
58 | Cc1cccc(C)c1OCC(C)N (configuration not stated) | – | 6.37% (inactive)
59 | CCOC(=O)C1=C(N)Oc2ccc(Br)cc2C1C(C#N)C(=O)OCC (configuration not stated) | inactive | –
60 | O=C(O)c1cc(-c2ccccc2)nc2ccccc12 | – | -5.16% (inactive)
61 | NC(N)=Nc1nc(CSCC/C(N)=N/S(N)(=O)=O)cs1 | – | 2.22% (inactive)
62 | COc1ccccc1N1CCN(CCCNc2cc(=O)n(C)c(=O)n2C)CC1 | inactive | –
